# Measurements reported in PubChem BioAssay (NCI).
# This is part of a sample that, as a whole, favours compounds with a hit. Of some 79,000 tested, about 15% had one in any assay. Values without a mark were called inactive. Activity calls are given as the source filed them. No stated cut-off is given here; in the data, active means growth inhibition above about 70%; inactive means the rest.
# What was measured:
# [1] = NCI Yeast Anticancer Drug Screen. Data for the wt1 strain (AID 149);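 further: 0% = growth of vehicle-treated wt1 cultures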; details: S. cerevisiae wt1 strain (SPY 50644) growth inhibition, hits give high values
# In short: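 wt1 yeast, compound-treated; % growth inhibition vs vehicle control.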
# [2] = NCI Yeast Anticancer Drug Screen. Data for the rad50EPP+ strain (AID 151);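 further: 0% = growth of vehicle-treated control cultures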; details: S. cerevisiae rad50 mutant strain, hits give high values
# In short: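 Measured: growth inhibition of rad50EPP+ yeast. Reference: vehicle-treated controls. Screen uses strains with defined genetic alterations in DNA damage repair or cell cycle control.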
# [3] = NCI Yeast Anticancer Drug Screen. Data for the mgt1 strain (AID 153); details: S. cerevisiae mgt1 mutant growth inhibition, hits give high values
# In short: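 Compounds were applied to mgt1 mutant yeast, and growth was then compared against vehicle-treated control cultures to give percent inhibition.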
# [4] = NCI Yeast Anticancer Drug Screen. Data for the rad50 strain (AID 155);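 further: 0% = growth of vehicle-only cultures of the same strain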; details: S. cerevisiae rad50 strain growth inhibition, hits give high values
# In short: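 Genetically altered yeast (DNA repair pathway); compound treatment; growth inhibition vs vehicle ctrl.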
# [5] = NCI Yeast Anticancer Drug Screen. Data for the mec2-1 strain (AID 157); details: S. cerevisiae mec2-1 strain, hits give high values
# In short: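 Compounds were applied to mec2-1 yeast cells. Their growth was then compared with that of vehicle-treated cultures to give growth inhibition.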
# [6] = NCI Yeast Anticancer Drug Screen. Data for the rad14 strain (AID 159);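 further: 0% = growth of vehicle-treated control cultures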; details: S. cerevisiae rad14 strain growth inhibition, hits give high values
# In short: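 Test compounds were applied to a repair-deficient yeast strain. Its growth was then compared with that of cultures given vehicle alone, and inhibition was expressed relative to those controls.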
# [7] = NCI Yeast Anticancer Drug Screen. Data for the sgs1 mgt1 strain (AID 161);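 further: 0% = growth of cultures given vehicle only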; details: S. cerevisiae sgs1 mgt1 strain, hits give high values
# In short: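 This yeast growth screen uses a strain with defined DNA-repair lesions; compound-treated growth is compared with vehicle-treated growth.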
# [8] = NCI Yeast Anticancer Drug Screen. Data for the cln2 rad14 strain (AID 165);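 further: 0% = growth equal to vehicle treated cultures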; details: S. cerevisiae cln2 rad14 strain, hits give high values
# In short: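 Strain: cln2 rad14 yeast, altered in cell cycle control and DNA damage repair. Read-out: growth inhibition vs vehicle.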
# [9] = NCI Yeast Anticancer Drug Screen. Data for the bub3 strain (AID 167); details: S. cerevisiae bub3 mutant strain, hits give high values
# In short: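 Yeast carrying a defined mutation is treated with each compound, and growth is compared with that of vehicle-exposed cells to give inhibition.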
# [10] = NCI Yeast Anticancer Drug Screen. Data for the wt2 strain (AID 169);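 further: 0% = growth of vehicle-treated yeast cultures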; details: S. cerevisiae wt2 strain growth inhibition, hits give high values
# In short: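 Growth of compound-treated yeast is measured and expressed as inhibition relative to vehicle-only controls.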
# [11] = NCI Yeast Anticancer Drug Screen. Data for the mlh1 strain (AID 171);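 further: 0% = growth of vehicle-treated control cultures of the same strain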; details: S. cerevisiae mlh1 strain growth inhibition, hits give high values
# In short: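 Test agents were incubated with yeast bearing a defined DNA damage repair or cell cycle control alteration; values are growth inhibition normalised to vehicle-treated cultures.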
# [12] = NCI Yeast Anticancer Drug Screen. Data for the sgs1 strain (AID 173);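 further: 0% = growth of vehicle-only control cultures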; details: S. cerevisiae sgs1 mutant, hits give high values
# In short: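 Strain with an altered DNA repair or cell cycle pathway exposed to compound. Growth then measured. Value = inhibition versus vehicle control.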
# [13] = NCI Yeast Anticancer Drug Screen. Data for the mlh1 rad18 strain (AID 175); details: S. cerevisiae mlh1 rad18 strain growth inhibition, hits give high values
# In short: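 A repair-deficient yeast strain is exposed to test compound, and growth is scored relative to vehicle-treated controls.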
# [14] = NCI Yeast Anticancer Drug Screen. Data for the rad18 strain (AID 177); details: S. cerevisiae rad18 mutant growth inhibition, hits give high values
# In short: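 DNA-repair-defective yeast; compound treatment; growth inhibition scored against vehicle.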
# [15] = NCI Yeast Anticancer Drug Screen. Data for the CLN2oe strain (AID 163);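 further: 0% = growth of vehicle-only control cultures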; details: S. cerevisiae CLN2oe strain, hits give high values
# In short: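 Cells of an engineered yeast line with disturbed cell-cycle regulation are treated with compound. Inhibition of growth is then calculated relative to the vehicle-treated reference.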
# [16] = at 5.0 µM (retest, dose inferred, filed as 0.5)
# [17] = at 50.0 µM (retest, dose inferred, filed as 5.0)
structure (smiles),measurement,setting,value
COc1ccc(/C(=N/O)c2ccccc2C2=Nc3ccccc3C(NCc3ccccc3)O2)cc1C (stereo unspecified),growth inhibition,[1]; at 1.2 µM,-1%
same,growth inhibition,[1]; at 3.7 µM,-2%
same,growth inhibition,[1]; at 11.0 µM,1%
same,growth inhibition,[1]; at 33.0 µM,17%
same,growth inhibition,[1]; at 100.0 µM,89% (active)
same,growth inhibition,[2]; at 1.2 µM,3%
same,growth inhibition,[2]; at 3.7 µM,1%
same,growth inhibition,[2]; at 11.0 µM,15%
same,growth inhibition,[2]; at 33.0 µM,49%
same,growth inhibition,[2]; at 100.0 µM,82% (active)
same,growth inhibition,[3]; at 1.2 µM,-2%
same,growth inhibition,[3]; at 3.7 µM,-3%
same,growth inhibition,[3]; at 11.0 µM,-1%
same,growth inhibition,[3]; at 33.0 µM,31%
same,growth inhibition,[3]; at 100.0 µM,97% (active)
same,growth inhibition,[4]; at 1.2 µM,1%
same,growth inhibition,[4]; at 3.7 µM,3%
same,growth inhibition,[4]; [16],2%
same,growth inhibition,[4]; at 11.0 µM,11%
same,growth inhibition,[4]; at 33.0 µM,59%
same,growth inhibition,[4]; [17],95% (active)
same,growth inhibition,[4]; at 50.0 µM,94.9% (active)
same,growth inhibition,[4]; at 100.0 µM,94% (active)
same,growth inhibition,[5]; at 1.2 µM,-2%
same,growth inhibition,[5]; at 3.7 µM,0%
same,growth inhibition,[5]; [16],-4%
same,growth inhibition,[5]; at 11.0 µM,1%
same,growth inhibition,[5]; at 33.0 µM,37%
same,growth inhibition,[5]; [17],62%
same,growth inhibition,[5]; at 50.0 µM,92.6% (active)
same,growth inhibition,[5]; at 100.0 µM,96% (active)
same,growth inhibition,[6]; at 1.2 µM,1%
same,growth inhibition,[6]; at 3.7 µM,2%
same,growth inhibition,[6]; at 11.0 µM,7%
same,growth inhibition,[6]; at 33.0 µM,21%
same,growth inhibition,[6]; at 100.0 µM,96% (active)
same,growth inhibition,[7]; [16],-3%
same,growth inhibition,[7]; [17],85% (active)
same,growth inhibition,[7]; at 50.0 µM,95.8% (active)
same,growth inhibition,[8]; [16],31%
same,growth inhibition,[8]; [17],51%
same,growth inhibition,[8]; at 50.0 µM,83% (active)
same,growth inhibition,[9]; at 1.2 µM,-1%
same,growth inhibition,[9]; at 3.7 µM,2%
same,growth inhibition,[9]; [16],15%
same,growth inhibition,[9]; at 11.0 µM,4%
same,growth inhibition,[9]; at 33.0 µM,48%
same,growth inhibition,[9]; [17],93% (active)
same,growth inhibition,[9]; at 50.0 µM,94.8% (active)
same,growth inhibition,[9]; at 100.0 µM,95% (active)
same,growth inhibition,[10]; at 1.2 µM,-1%
same,growth inhibition,[10]; at 3.7 µM,-3%
same,growth inhibition,[10]; at 11.0 µM,0%
same,growth inhibition,[10]; at 33.0 µM,14%
same,growth inhibition,[10]; at 100.0 µM,96% (active)
same,growth inhibition,[11]; at 1.2 µM,-6%
same,growth inhibition,[11]; at 3.7 µM,-2%
same,growth inhibition,[11]; at 11.0 µM,0%
same,growth inhibition,[11]; at 33.0 µM,14%
same,growth inhibition,[11]; at 100.0 µM,96% (active)
same,growth inhibition,[12]; at 1.2 µM,-2%
same,growth inhibition,[12]; at 3.7 µM,-2%
same,growth inhibition,[12]; at 11.0 µM,2%
same,growth inhibition,[12]; at 33.0 µM,45%
same,growth inhibition,[12]; at 100.0 µM,95% (active)
same,growth inhibition,[13]; [16],2%
same,growth inhibition,[13]; [17],93% (active)
same,growth inhibition,[13]; at 50.0 µM,94.2% (active)
same,growth inhibition,[14]; at 1.2 µM,0%
same,growth inhibition,[14]; at 3.7 µM,0%
same,growth inhibition,[14]; at 11.0 µM,11%
same,growth inhibition,[14]; at 33.0 µM,67%
same,growth inhibition,[14]; at 100.0 µM,94% (active)
Cn1c(COc2ccc(/C=N/NC(=O)CCC(=O)N/N=C/c3ccc(OCc4c[n+]5ccccc5n4C)cc3)cc2)c[n+]2ccccc12,growth inhibition,[1]; at 1.2 µM,6%
same,growth inhibition,[1]; at 3.7 µM,7%
same,growth inhibition,[1]; at 11.0 µM,11%
same,growth inhibition,[1]; at 33.0 µM,12%
same,growth inhibition,[1]; at 100.0 µM,81% (active)
same,growth inhibition,[2]; at 1.2 µM,-4%
same,growth inhibition,[2]; at 3.7 µM,-7%
same,growth inhibition,[2]; at 11.0 µM,-18%
same,growth inhibition,[2]; at 33.0 µM,-18%
same,growth inhibition,[2]; at 100.0 µM,45%
same,growth inhibition,[3]; at 1.2 µM,4%
same,growth inhibition,[3]; at 3.7 µM,3%
same,growth inhibition,[3]; at 11.0 µM,4%
same,growth inhibition,[3]; at 33.0 µM,24%
same,growth inhibition,[3]; at 100.0 µM,98% (active)
same,growth inhibition,[4]; at 1.2 µM,1%
same,growth inhibition,[4]; at 3.7 µM,2%
same,growth inhibition,[4]; [16],-11%
same,growth inhibition,[4]; at 11.0 µM,1%
same,growth inhibition,[4]; at 33.0 µM,5%
same,growth inhibition,[4]; [17],55%
same,growth inhibition,[4]; at 50.0 µM,49.1%
same,growth inhibition,[4]; at 100.0 µM,97% (active)
same,growth inhibition,[5]; at 1.2 µM,-2%
same,growth inhibition,[5]; at 3.7 µM,0%
same,growth inhibition,[5]; [16],-10%
same,growth inhibition,[5]; at 11.0 µM,0%
same,growth inhibition,[5]; at 33.0 µM,10%
same,growth inhibition,[5]; [17],12%
same,growth inhibition,[5]; at 50.0 µM,32.1%
same,growth inhibition,[5]; at 100.0 µM,96% (active)
same,growth inhibition,[6]; at 1.2 µM,0%
same,growth inhibition,[6]; at 3.7 µM,-1%
same,growth inhibition,[6]; at 11.0 µM,0%
same,growth inhibition,[6]; at 33.0 µM,7%
same,growth inhibition,[6]; at 100.0 µM,97% (active)
same,growth inhibition,[7]; [16],-1%
same,growth inhibition,[7]; [17],47%
same,growth inhibition,[7]; at 50.0 µM,63.4%
same,growth inhibition,[15]; at 1.2 µM,-5%
same,growth inhibition,[15]; at 3.7 µM,-3%
same,growth inhibition,[15]; at 11.0 µM,-3%
same,growth inhibition,[15]; at 33.0 µM,-5%
same,growth inhibition,[15]; at 100.0 µM,76% (active)
same,growth inhibition,[8]; [16],-8%
same,growth inhibition,[8]; [17],28%
same,growth inhibition,[8]; at 50.0 µM,18.8%
same,growth inhibition,[9]; at 1.2 µM,-3%
same,growth inhibition,[9]; at 3.7 µM,-6%
same,growth inhibition,[9]; [16],-24%
same,growth inhibition,[9]; at 11.0 µM,-6%
same,growth inhibition,[9]; at 33.0 µM,-1%
same,growth inhibition,[9]; [17],33%
same,growth inhibition,[9]; at 50.0 µM,18.9%
same,growth inhibition,[9]; at 100.0 µM,95% (active)
same,growth inhibition,[11]; at 1.2 µM,1%
same,growth inhibition,[11]; at 3.7 µM,-2%
same,growth inhibition,[11]; at 11.0 µM,-1%
same,growth inhibition,[11]; at 33.0 µM,8%
same,growth inhibition,[11]; at 100.0 µM,96% (active)
same,growth inhibition,[12]; at 1.2 µM,4%
same,growth inhibition,[12]; at 3.7 µM,4%
same,growth inhibition,[12]; at 11.0 µM,5%
same,growth inhibition,[12]; at 33.0 µM,16%
same,growth inhibition,[12]; at 100.0 µM,96% (active)
same,growth inhibition,[13]; [16],-15%
same,growth inhibition,[13]; [17],84% (active)
same,growth inhibition,[13]; at 50.0 µM,90.2% (active)
same,growth inhibition,[14]; at 1.2 µM,2%
same,growth inhibition,[14]; at 3.7 µM,3%
same,growth inhibition,[14]; at 11.0 µM,28%
same,growth inhibition,[14]; at 33.0 µM,9%
same,growth inhibition,[14]; at 100.0 µM,98% (active)
